PTHR1 ag: PTHR1 (human) receptor agonism; HEK293 GP2 PTHR1 cells, GloSensor cAMP luminescence, 1 h; Q03431; 0.075% of 410,000 active; Potency, µM (highest dose often 115 µM), usual class: activators; AID 743266; further: nearly all actives have a fitted effect of over 55% in size
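HEK-293-derived GP2 cells expressing PTHR1 and a GloSensor cAMP reporter, 3,000/well, plated overnight, given luciferin plus IBMX (each 0.5 mM as added) for 1 h at 37 °C, then compound for 1 h at 37 °C. Luminescence was read after 15 min at room temperature.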
GLP-1R agonist: activates the human GLP-1 receptor; P43220; HEK293 GLP-1R CRE-luciferase, luminescence, 4-6 h; cells express a hypersensitive GLP-1R form; Potency, µM (top dose mostly 45.6 µM), actives largely listed as activators; 0.007% of 380,000 active; AID 624172
Target sequence (P43220 whole entry, looked up): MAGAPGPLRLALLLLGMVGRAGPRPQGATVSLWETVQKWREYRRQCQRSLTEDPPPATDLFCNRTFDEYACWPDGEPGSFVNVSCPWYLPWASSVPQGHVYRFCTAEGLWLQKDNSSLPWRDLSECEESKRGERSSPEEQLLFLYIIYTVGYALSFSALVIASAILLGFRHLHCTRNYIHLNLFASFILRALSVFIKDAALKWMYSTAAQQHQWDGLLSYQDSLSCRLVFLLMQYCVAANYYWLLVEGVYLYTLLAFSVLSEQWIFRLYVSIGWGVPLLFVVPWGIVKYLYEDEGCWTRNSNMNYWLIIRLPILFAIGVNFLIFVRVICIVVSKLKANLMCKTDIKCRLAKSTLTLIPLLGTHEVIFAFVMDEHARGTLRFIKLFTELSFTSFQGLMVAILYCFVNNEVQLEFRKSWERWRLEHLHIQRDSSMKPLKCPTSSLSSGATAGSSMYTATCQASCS
HEK293 tox: cytotoxicity in counter-screen for GLP-1R inverse agonists. HEK293 cAMP-luciferase reporter cells, luminescence, 24 h. AID 624418. 0.13% of 410,000 active. Potency, µM (doses to about 38.3 µM), most hits filed as inhibitors;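 further: loss of luciferase light is scored as toxicity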
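A 23 nL compound transfer followed 12 hours of cell culture at 37 deg C; exposure then lasted 24 hr. Luciferase assay detection reagent was dispensed and plates read for luminescence after a 12 min room-temperature wait.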
GLP1R inv ag: inverse agonists of human GLP-1 receptor. P43220. HEK293 GLP-1R CRE-luciferase, luminescence, 24 h; GLP-1R form is constitutively active. Potency, µM (series often up to 38.3 µM), hits mostly inhibitors. 1.6% of 410,000 active. AID 624417; further: nearly all actives have a fitted effect of over 55% in size
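Luminescence readout: a drop in cAMP-driven luciferase signal flags inverse agonism at a constitutively active GLP-1R stably expressed in HEK293. Compound exposure lasted 24 hr at 37 deg C, 5% CO2.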
A number is an active result; n = inactive; u = inconclusive; x = no result shown; [ ] = another dose, or the depositor's remark. Rows were chosen to be rich in hits. Some 1.7% of all compounds tested hit in one or more screens of this group. The call rests on the fitted dose curve; in most records, active means well fitted curve in the direction sought with a large enough effect; inconclusive means small, poorly fitted or top-dose-only effect, or another doubt; inactive means no such curve, though single readings can be large; an effect the other way counts as inactive or inconclusive.

SMILES	PTHR1 ag	GLP-1R agonist	HEK293 tox	GLP1R inv ag
Cc1ccc(CNC(=O)CCc2nnc3n(C)c(=O)c4sccc4n23)cc1	n	n	n	n
COc1ccc2c(c1)C=C(CN1CCC(CO)(CCc3ccccc3)CC1)CO2	n	n	n	u
CSc1nc(Cl)c(Cc2ccc(OC(C)C)cc2)c(N2CCOCC2)n1	n	n	n	12.6µM
COc1ccc(/C=N/Nc2ccccc2)cc1Cn1nc(C)c([N+](=O)[O-])c1C	n	n	n	4µM
COc1cc(-c2cc(C(=O)Nc3ccc(S(=O)(=O)NCc4ccco4)cc3)c3ccccc3n2)cc(OC)c1OC	n	n	n	2µM
COc1ccc(S(=O)(=O)c2cnc(SCC(=O)Nc3cc(F)ccc3C)[nH]c2=O)cc1Cl	n	n	n	n
CN(C)CCNC(=O)c1cccc2nc3c(ccc4ccccc43)nc12	n	n	n	8.91µM
CCOC(=O)C1(Cc2ccc(OC)cc2)CCN(C(=O)c2ccc3[nH]ccc3c2)CC1	n	n	n	4.5µM
COc1ccc(Cl)cc1NC(=O)CN(c1cccc(C)c1C)S(=O)(=O)c1ccccc1	n	n	n	u
Cc1ccc(-c2nc(NCCCN(C)C)c3ccccc3n2)cc1	n	n	n	10µM
O=C(Cn1cc(S(=O)(=O)Cc2ccccc2Cl)c2ccccc21)Nc1ccc(F)cc1F	n	x	n	u
CCOC(=O)c1cc(-c2ccccc2)n(CCC(=O)Nc2ccc(Cl)c(C(F)(F)F)c2)c1C	n	x	u	u
Cc1ccc(NC(=O)CN2C(=O)C(c3ccc(C)cc3)=NC23CCCCCC3)cc1	n	x	n	10µM
Cc1c(NC(=O)Cc2ccc(Cl)cc2)cccc1-c1nc2cccnc2s1	n	x	n	n
Cc1ccc(C)c(N/C(N)=N/c2nc(C)cc(C)n2)c1	n	n	u	8.9µM
CC(=O)SC[C@@H](C)C(=O)N1CCC[C@H]1C(=O)N[C@@H](Cc1ccccc1)C(=O)O	x	n	x	x
Cc1cccc(NC(=O)CN2C(=O)CC(c3ccccc3)Sc3ccccc32)c1 (centres undefined)	n	n	n	n
Cc1cc(NC(=O)c2cc([N+](=O)[O-])ccc2Cl)no1	n	n	n	u
Cc1cc(C)cc(NC(=O)c2ccc3c(c2)nnn3C2CCCC2)c1	n	x	u	n
O=C(Cn1ncc2ccc(Cl)cc21)NCc1ccc(F)cc1	n	x	n	n
CCn1c(SCC(=O)N2CCCc3ccccc32)nnc1-c1c[nH]c2ccccc12	n	n	n	2.51µM
C/C(=N\NC(=O)CN1CCCCC1)c1ccccc1O	n	n	n	u
COc1ccc(-c2noc(CSc3nnc(-c4ccncc4)n3-c3ccc(C)c(C)c3)n2)cc1	n	x	n	n
Cc1ccc(CSc2ccc3nnc(CCNS(=O)(=O)c4ccc(C)cc4)n3n2)cc1	n	x	n	n
O=C(Nc1ccc(S(=O)(=O)N2CCCC2)cc1)Nc1ccc(F)cc1F	n	n	n	u
SMILES	PTHR1 ag	GLP-1R agonist	HEK293 tox	GLP1R inv ag
COc1ccc(C(=O)c2c(C)c3ccccc3n2CC(O)CNC(C)C)cc1 (centres undefined)	u	n	8.9µM	2.2µM
COc1cc(CN2CCN(c3cccc(Cl)c3)CC2)cc(OC)c1OC	n	n	u	5µM
CCCCN(c1nc2ccccc2nc1Cl)S(=O)(=O)c1ccc(C)cc1	n	n	n	10µM
Cc1ccc(C)c(NC(=O)Cn2c(=O)n(Cc3ccco3)c(=O)c3oc4ccccc4c32)c1	n	x	n	n
Cc1nc2c(-c3ccc(F)cc3)cnn2c(N)c1-c1ccc(F)cc1	n	n	n	2µM
S=C(Nc1ccc(Cl)cc1)NC1CC2CCCC(C1)N2C1CCCC1 (centres undefined)	u	n	u	8.9µM
COc1ccc(-n2cc(CNCCc3nc(C)cc(C)n3)c(-c3ccccc3Cl)n2)cc1	n	n	u	10µM
CC(=O)N1CCCc2ccc(NC(=O)c3ccc(C(F)(F)F)cc3)cc21	n	x	n	n
COCCCNC(=O)c1cccc2c(-c3ccc(OC)cc3C)coc12	n	n	n	u
Cc1[nH]ccc2cc3nc4ccccc4c3cc12	n	n	n	10µM
Cn1c(SCC(=O)N2CCN(c3ccccc3)CC2)nnc1-c1c[nH]c2ccccc12	n	n	n	u
CC(O)(c1ccccc1)C(C(c1ccccc1)N1CCOCC1)N1CCOCC1 (centres undefined)	n	n	n	n
O=C(CSc1nc2ccccc2s1)N1N=C(c2cccs2)CC1c1ccc(F)cc1 (centres undefined)	n	n	n	4µM
COc1ccc(NC(=O)C(c2ccc(Cl)cc2)C(C)C)cn1 (centres undefined)	n	n	n	7.9µM
CCN1CCN(c2cc(C(C)C)nc3c(-c4ccccc4)c(C)nn23)CC1	n	n	u	4µM
CCCSc1nc(N2CCOCC2)c2c(c1C#N)CC(C)(C)SC2	n	n	n	10µM
COc1ccccc1-c1noc(CSc2nnc(Cc3ccccc3)n2-c2ccc(C)c(C)c2)n1	n	x	n	u
CC(C)(C)c1cc(CCC(=O)N2CCCC2)cc(C(C)(C)C)c1O	n	n	n	u
c1ccc(COc2cccc(-c3cc4nc(NCc5cccs5)ccn4n3)c2)cc1	n	n	n	4.5µM
Cc1ccsc1C(=O)N(c1nc2ccccc2s1)c1c(C)cccc1C	n	n	n	7.9µM
Cc1ccc(NC(=O)C(NC2CCCc3ccccc32)c2ccccc2)cc1Cl (centres undefined)	n	n	n	u
OC(COc1ccccc1)CN1CCN(C(c2ccccc2)c2ccccc2)CC1 (centres undefined)	u	n	n	u
CCC(C)(C)C1CCC2(CC1)NC(=O)N(CC(=O)N(C)CCOc1ccc(Cl)cc1)C2=O (centres undefined)	n	n	n	n
c1ccc(NN(Cc2ccccn2)c2ccccc2)cc1	n	n	n	u
COc1ccc(C=O)cc1CN1CCCN(Cc2ccc(Cl)cc2)S1(=O)=O	n	n	n	7.1µM
SMILES	PTHR1 ag	GLP-1R agonist	HEK293 tox	GLP1R inv ag
O=C(Nc1ccccc1Sc1ccccc1)c1ccc(F)cc1	n	n	n	5µM
Cc1ccsc1C(=O)C1CCCN(Cc2cccn2-c2ccc(Cl)cn2)C1 (centres undefined)	n	n	u	u
COc1ccc(Cl)cc1NC(=O)Cn1nc(Cc2ccncc2)c2ccccc2c1=O	n	x	n	n
CCN(Cc1ccccc1)C(=O)c1ccc(CS(=O)c2ccccc2C)o1 (centres undefined)	n	n	n	10µM
Cc1ccc(C(C)C)c(OCC(=O)Nc2ccc3c(c2)nc(CCN2CCCCC2)n3C)c1	n	n	n	8.91µM
CN(C)c1ccc(C(=S)N2CCN(Cc3ccccc3)CC2)cc1	n	n	n	11µM
CCOC(=O)C1CCN(C(=O)Cn2ncc3c4ccccc4n(Cc4ccc(F)cc4)c3c2=O)CC1	n	x	n	u
Cc1ccc(Sc2ccc(N3CCCC(C(=O)Nc4ccc(F)cc4)C3)nn2)cc1 (centres undefined)	n	n	n	u
CC(C)(CO)NCc1c(OCc2ccc(Cl)cc2)ccc2ccccc12	n	n	u	5.62µM
Cc1cccc(/C=N/NC(=O)c2ccccc2OCc2cccc(Br)c2)n1	n	n	u	11µM

From PubChem BioAssay
